# Experimental data from PubChem BioAssay (NCI).
# Compounds without any hit were thinned out: in the full panel of roughly 83,000, 20% have a hit.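 Interpretation: 100, growth as untreated; towards 0, rising growth inhibition; 0, no net growth; 0 to -100, cell death. Compounds scoring below 10 were considered active.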 Unmarked numbers belong to inactive results. Activity calls are given as the source filed them.
# Assays:
# Experiment in all cases: NCI-60 one-dose screen, 48 h (100 = growth as untreated, 0 = no growth, -100 = all killed)
# Settings in all cases: 10 µM unless noted
# HCT-15 colon = system: HCT-15 colon
# HT29 colon = system: HT29 colon
# SNB-75 CNS = system: SNB-75 CNS
# U251 CNS = system: U251 CNS
# PC-3 prostate = system: PC-3 prostate
# SK-MEL-5 melanoma = system: SK-MEL-5 melanoma
# UACC-62 melanoma = system: UACC-62 melanoma
# LOX IMVI melanoma = system: LOX IMVI melanoma
# SK-MEL-28 melanoma = system: SK-MEL-28 melanoma
# SNB-19 CNS = system: SNB-19 CNS
Structure (SMILES),growth (HCT-15 colon) [%],growth (HT29 colon),growth (SNB-75 CNS),growth (U251 CNS),growth (PC-3 prostate),growth (SK-MEL-5 melanoma),growth (UACC-62 melanoma),growth (LOX IMVI melanoma),growth (SK-MEL-28 melanoma),growth (SNB-19 CNS)
O=C1C[C@H](Sc2nc(-c3ccc(F)cc3)cc(C(F)(F)F)n2)[C@H]2CO[C@@H]1O2,63.1,75.5%,98.3%,98.9%,96.2%,97.5%,98.2%,34.8%,105%,
CSc1ncnc2c1ncn2C1CCCO1 (stereo not given),103,99.7%,83.2%,103%,106%,107%,88.5%,102%,141%,
c1ccc(Sc2ncnc3ccccc23)cc1,75.2,88.2%,73.2%,87.2%,83.5%,66.1%,66.2%,67.5%,85.5%,
CN1CCN(Cc2ccc(NC(=O)c3[nH]ncc3Nc3ncnc4c3CCC4)cc2)CC1,13.7,9.71% (active),-22.6% (active),15.4%,9.21% (active),9.53% (active),9.97% (active),7.49% (active),5.62% (active),
Cc1nn(-c2ccccc2)c2nc(C)n(-c3ccc(Br)cc3)c(=O)c12,17.4,-15.7% (active),-6.84% (active),,26.4%,5.34% (active),38.7%,45.6%,69.3%,47.5%
CCOC(=S)SCc1ccc(Cl)cc1,94.8,103%,76.5%,90.5%,81.7%,106%,95.5%,99.3%,114%,
Cc1ccc(/C=C2\Oc3cc(OCC(=O)c4ccc(Cl)cc4)ccc3C2=O)cc1,93.1,104%,103%,97.5%,428%,86.3%,92.7%,98.8%,48.4%,
CCCCN(CCCC)Cc1c(C)[nH]c2cc(OC)ccc2c1=O,107,93.9%,89.5%,98.5%,85.2%,101%,101%,97.1%,112%,
CC(C)n1cc2c(N)ncnc2n1,106,101%,81.6%,106%,106%,108%,92.9%,108%,152%,
O=c1c(/C=C/c2ccco2)nnc(SCCN2CCOCC2)n1/N=C/c1ccc([N+](=O)[O-])cc1,99,106%,99.9%,104%,96.5%,91.1%,96.2%,106%,104%,
CCCCCCCCCCCCCCCC[N+]1(CC)CCCC1,22.8,-65.7% (active),-37% (active),,-77.6% (active),-83.6% (active),-78.3% (active),-64.1% (active),-38.6% (active),-53.9% (active)
Oc1ccccc1N=Cc1c(O)ccc2ccccc12,77.8,82.9%,69.8%,83.3%,61.3%,77.3%,63.8%,61.7%,113%,
CC1(C)CC(C(=O)OCCCCCCCCCCC[P+](c2ccccc2)(c2ccccc2)c2ccccc2)C(C)(C)N1O (stereo not given),88.5,-33.9% (active),-57.9% (active),110%,-70.1% (active),-97.6% (active),-69.3% (active),117%,-95.2% (active),
CC(=O)OC1Oc2cc(C)c(C)cc2-c2oc(=O)c(-c3cc4ccc(N(C)C)cc4oc3=O)cc21 (stereo not given),100,100%,69%,115%,61.9%,49.8%,61.6%,101%,115%,
CN(C)c1ccc(/C=C\C2=[N+](C)c3ccccc3C2(C)C)cc1,63.2,10.5%,31.3%,11%,-4.73% (active),3.41% (active),15.9%,16.1%,37.5%,
CSc1[nH]c2ncnc(N)c2c1C#N,99,97.9%,82.5%,107%,110%,99.9%,85.9%,109%,120%,
O=C1OC2C(I)C3CC2C1C3c1ccccc1 (stereo not given),105,98.7%,73.5%,104%,93.8%,108%,93.1%,93.4%,105%,
COc1cccc(/C=C\C(=O)c2ccccc2)c1,66.3,73.4%,78.9%,35.1%,63.5%,90.8%,70.7%,30.3%,103%,
CCN(CC)CC(C)(C)C(=O)/C=C/c1ccccc1,21.2,49%,81.6%,86.4%,69%,81.9%,39.8%,-2.72% (active),67.8%,
COc1ccc(CCN2CC=Cn3c2nc2ccccc2c3=O)cc1,15.9,12.9%,37.1%,27.6%,34.1%,-13.8% (active),31.8%,14.1%,78.7%,
CN1CCN(Cc2ccc(NC(=O)c3[nH]ncc3Nc3ncnc4[nH]ccc34)cc2)CC1,15.6,1.32% (active),-39.1% (active),7.23% (active),5.02% (active),-25.4% (active),6.54% (active),-67% (active),2.8% (active),
CS(=O)(=O)c1ccc(-c2cnc3ccc(-c4cccc(S(C)(=O)=O)c4)nn23)cc1,28.2,33.7%,12.4%,46.3%,37.6%,38.3%,28.8%,12.3%,52.5%,
Cc1ccc(Nc2c(C(N)=O)cnc3ccc(-c4csc(N)n4)cc23)cc1,98.7,103%,96.9%,,97.6%,96.7%,102%,96.2%,101%,102%
CNC(=O)c1cc(Oc2ccc3nc(NC(=O)Nc4ccc(N5CCC(N(C)C)CC5)cc4)sc3c2)ccn1,74.8,20.1%,86.4%,57.6%,95.1%,86.1%,99.2%,69.9%,87.7%,
CN(C)C(=O)c1cc2cnc(Nc3ccc(-c4csc5c(=O)cc(N6CCNCC6)oc45)cc3)nc2n1C1CCCC1,19.9,-15.1% (active),20.5%,,10%,28.5%,24.6%,-62.9% (active),40.7%,24.9%
CC[C@H](Nc1cc(C)nc(N)n1)c1nc2cccc(NCc3ccc(C(=O)NO)cc3)c2c(=O)n1-c1ccccc1,92.5,10.2%,15.7%,,12.4%,30%,9.65% (active),-57.9% (active),5.53% (active),-40.3% (active)
CCCCCn1cnc2c(=S)nc[nH]c21,107,114%,90.2%,110%,98%,93.5%,109%,107%,106%,
NS(=O)(=O)N(c1cc(C(F)(F)F)cc(C(F)(F)F)c1)C1CCN(Cc2ccc(F)cc2)CC1,24.4,8.44% (active),55.3%,59.8%,34.2%,32.2%,57.1%,68.9%,82.1%,
COC(=O)[C@H](C(C)C)n1c(=O)c2cc(OC)c(OC)cc2c2cnc3[nH]ccc3c21,41.3,45.5%,13.2%,,29.2%,58.8%,22.3%,28.2%,62.2%,77.7%
Cc1cccc(NC(=O)c2sc3nc4c(cc3c2N)C(=O)CCC4)c1,28.9,11.7%,4.87% (active),,27.1%,22.8%,22%,54.4%,62.2%,42.1%
